Experimental data published in PubChem BioAssay (NCI).
Compounds without any hit were thinned out: in the full panel of roughly 83,000, 20% have a hit.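 Testing used 96-well plates and a 48-hour single-concentration exposure. Example: -40 means 40% of the starting cells died.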 Unmarked numbers belong to inactive results. The source made the active and inactive calls. The calls were made as follows: active = growth percent below 10; inactive = the rest.

Experiments:
Experiment in all cases: NCI-60 one-dose screen, 48 h (100 = growth as untreated, 0 = no growth, -100 = all killed)
Details in all cases: 10 µM
[1] = system: RPMI-8226 leukemia
[2] = system: OVCAR-8 ovarian
[3] = system: OVCAR-5 ovarian
[4] = system: OVCAR-4 ovarian
[5] = system: SK-OV-3 ovarian
[6] = system: IGROV1 ovarian
[7] = system: OVCAR-3 ovarian
[8] = system: HS 578T breast
[9] = system: NCI/ADR-RES ovarian
[10] = system: T-47D breast
[11] = system: BT-549 breast
[12] = system: MDA-MB-435 melanoma
[13] = system: SW-620 colon
[14] = system: MCF7 breast
[15] = system: HCT-116 colon
[16] = system: HCC-2998 colon
[17] = system: KM12 colon

SMILES	growth [1]	growth [2]	growth [3]	growth [4]	growth [5]	growth [6]	growth [7]	growth [8]	growth [9]	growth [10]	growth [11]	growth [12]	growth [13]	growth [14]	growth [15]	growth [16]	growth [17]
COc1ccc(COC(=O)CC(C)C)cc1	103%	96.1%	100%	109%	102%	106%	105%	104%	98.8%	96.7%	100%	107%	105%	99.7%	96.3%	103%	98%
O=C(/C=C/c1ccc(Cl)cc1)c1ccc(Br)cc1	28.1%	103%	91.8%	92.5%	100%	88.2%	100%	124%	101%	79.7%	102%	99.1%	102%	26.3%	75.5%	95%	93.8%
O=C(c1ccc(Cl)cc1)c1no[n+]([O-])c1C(=O)c1ccc(Cl)cc1	35.5%	30.1%	105%	92.5%	105%	-35.8% (active)	43.2%	109%	82.7%	89.6%	98.7%	89.8%	44.2%	92.1%	49%	113%	88.5%
COc1ccc2nc(/C=C/c3ccc(N(C)C)cc3)sc2c1	104%	115%	97.4%	107%	197%	82.5%	103%	102%	93.1%	300%	104%	90.3%	93.6%	96.6%	105%		104%
CC(C)c1[nH]nc2c(NCc3ccc(-c4ccccn4)cc3)nc(SCCN(C)C)nc12	-14.4% (active)	13.9%	21.4%	-1.82% (active)	8.24% (active)	16.2%	4.83% (active)	21.4%	7.1% (active)	-6.72% (active)	-43.1% (active)	0.81% (active)	9.8% (active)	4.04% (active)	9.24% (active)	-15.7% (active)	8.47% (active)
O=C1CC[C@@H](C(=O)N[C@H]2CSSC[C@@H](C(=O)NCCc3ccccc3)NC(=O)[C@H](Cc3ccccc3)NC(=O)[C@@H]3CCCN3C(=O)[C@@H]3CCCN3C2=O)N1	108%	104%	90.4%	105%	97.5%			101%	99.8%	25.3%	106%	109%	102%	95.8%	95.8%	94.3%	105%
O=S(=O)(O)C1(O)CCCCC1	81.5%	79.3%	90.5%	79.1%	94.9%	65.9%	103%	104%	95.4%	85.7%	112%	89.2%	81.5%	78%	50.9%	110%	82.9%
O=C(NNc1nc(N2CCCC2)nc(N2CCCC2)n1)c1ccccc1	106%	104%	100%	106%	121%	103%		104%	102%	97.6%	112%	117%	104%	96.2%	109%	106%	104%
COc1ccc(Cn2cc3c(c2-c2ccccc2)CC(C)(C)c2cnoc2-3)cc1	32.2%	50.4%	78%	60.4%	20%	44.6%	6.6% (active)	9.84% (active)	18.7%	30.7%	46.2%	-16.6% (active)	13.6%	17.1%	22.9%	77.4%	29.1%
N#CN1CC[C@H](C(=O)Nc2ncc(-c3ccncc3)s2)C1	7.02% (active)	2.72% (active)	5.32% (active)	3.57% (active)	2.96% (active)	12.5%	-22.1% (active)	2.54% (active)	5.43% (active)	-23.4% (active)	-14.7% (active)	6.91% (active)	7.08% (active)	2.99% (active)	1.83% (active)	4.61% (active)	-1.2% (active)
COc1cc(/C=C/C(=O)c2cc(-c3ccc(C(F)(F)F)cc3)ccc2O)cc(OC)c1OC	-9.06% (active)	64.1%	99.6%	64.6%	81.5%	75.3%		59.4%	65.9%	35.7%	73.2%	48.4%	54.9%	43.8%	46.6%	94.6%	69.2%
